Source: PubChem BioAssay
FLuc inh: blocks purified firefly luciferase enzyme activity. actives 2.5% (n = 76,000). Potency, µM (series often up to 115 µM), most hits filed as inhibitors. P08659. purified P. pyralis luciferase, luminescence, biochemical; also: potency is read from the fitted curve at half-maximal effect; nearly all actives have a fitted effect of over 65% in size
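Purified 10nM P. pyralis luciferase with 10uM D-luciferin and 10uM ATP in 50mM Tris acetate pH 7.5, 10mM Mg acetate, 0.01% Tween-20, 0.05% BSA. qHTS titration; luminescence read by CCD imager.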
IP6K1 inhibitor: IP6K1 kinase inhibition; activity change, % (series mostly up to about 58 µM); Q92551; IP6K1 kinase, ADP-Glo luminescence, 2 h; stronger effect = lower value; actives 0.81% (n = 140,000); in the data active = activity change below about -25%
Target sequence (Q92551 whole entry, looked up): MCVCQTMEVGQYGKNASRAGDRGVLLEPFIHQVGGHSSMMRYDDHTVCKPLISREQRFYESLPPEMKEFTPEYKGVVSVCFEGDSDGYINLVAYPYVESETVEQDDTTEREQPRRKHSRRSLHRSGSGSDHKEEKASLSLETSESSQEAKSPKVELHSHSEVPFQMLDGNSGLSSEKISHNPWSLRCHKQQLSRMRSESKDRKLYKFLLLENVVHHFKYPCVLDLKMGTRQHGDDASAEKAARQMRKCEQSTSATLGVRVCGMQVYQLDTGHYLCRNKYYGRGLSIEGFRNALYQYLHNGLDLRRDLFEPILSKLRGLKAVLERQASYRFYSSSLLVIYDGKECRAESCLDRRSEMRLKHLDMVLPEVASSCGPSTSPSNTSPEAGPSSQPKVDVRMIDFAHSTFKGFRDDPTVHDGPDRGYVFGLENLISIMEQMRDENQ
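ADP-Glo luminescence measures ADP made by human IP6K1 during a 2 h RT reaction with ATP/IP6 (mix at 1.3 mM/130 uM); top library doses 57.5 and 19.1 uM final.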
SNCA expr inh: SNCA gene expression inhibition | HEK-293 SNCA-luciferase knock-in, luminescence, 24 h | Potency, µM (top dose mostly 57.2 µM), for the others: top-dose activity change, negative = inhibition, hits mostly inhibitors | actives 0.17% (n = 140,000);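 also: potency is read from the fitted curve at half-maximal effect; plate controls were DMSO cells for no effect and cell-free wells for full effect; nearly all actives have a fitted effect of over 45% in size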
HEK293 viab: counter-screen for SNCA expression inhibitors: cell viability | AID 1671193 | Potency, µM (series often up to 57.1 µM), inactives show at the top dose activity change, negative = cytotoxicity, most hits filed as cytotoxic | actives 0.12% (n = 150,000) | HEK-293-SNCA-luc viability, GF-AFC fluorescence, 24 h;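 also: potency is read from the fitted curve at half-maximal effect; 0% = DMSO-treated cells and -100% = medium-only wells without cells; nearly all actives have a fitted effect of over 30% in size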
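Cytotoxicity counterscreen: after 24 h compound treatment of genome-edited SNCA-luciferase HEK-293 cells, live-cell protease substrate GF-AFC read by fluorescence after 30 min; activity scaled between DMSO (0%) and medium-only (-100%), curves Hill-fitted.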
HEK cytotox: kills HEK 293 cells; HEK 293 viability, ATP luminescence (CellTiter-Glo), 48-72 h; Potency, µM (series often up to 115 µM), without a hit: top-dose activity change, negative = cytotoxicity, most hits filed as inhibitors; actives 6.6% (n = 94,000); AID 1345083; also: potency is read from the fitted curve at half-maximal effect; nearly all actives have a fitted effect of over 60% in size
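HEK 293 cells seeded at 250 cells/well were exposed to compound for 48 or 72 hr at 37 degree Celsius. Viability taken as ATP content by CellTiter-Glo luminescence.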
NIH3T3 tox: cytotoxic compounds in NIH 3T3 cells; Potency, µM (doses to about 96.7 µM), inactives show top-dose activity change, negative = cytotoxicity, most hits filed as inhibitors; actives 4.3% (n = 94,000); AID 1345082; NIH 3T3 viability, CellTiter-Glo ATP luminescence, 48-72 h; also: potency is read from the fitted curve at half-maximal effect; nearly all actives have a fitted effect of over 55% in size
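Cytotoxicity is measured as loss of cellular ATP: NIH 3T3 cells (400/well) are exposed to compound for 48 or 72 hr at 37 °C, then CellTiter-Glo luminescence is imaged after 10 min at room temperature.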
Active calls of the source: *; [ ] = another dose, or the depositor's remark. An excerpt weighted towards active compounds, which were near 7.3% of everything screened. Unless noted, calls follow the shape of the dose curve; as a rule, active = well fitted curve in the direction sought with a large enough effect; inconclusive = small, poorly fitted or top-dose-only effect, or another doubt; inactive = no such curve, though single readings can be large; an effect the other way counts as inactive or inconclusive. Unless noted, % is scaled to controls: 0 for no effect and ±100 for the full control effect.

Screening c1cc(-c2cc(-c3ccncc3)c3cncn3c2)c2cc[nH]c2c1 returned FLuc inh inactive, IP6K1 inhibitor -13, SNCA expr inh 43%[87.6 µM], HEK293 viab 7%[87.6 µM], HEK cytotox 89µM* and NIH3T3 tox inconclusive.
CN(C)C1CCN(Cc2cc3cc4c(cc3nc2-c2ccc(Cl)cc2)OCO4)C1 (configuration not stated) was read as FLuc inh 28µM*, IP6K1 inhibitor 11, SNCA expr inh 27%, HEK293 viab -24%, HEK cytotox inconclusive and NIH3T3 tox inconclusive.
Screening Cc1cc(Cn2cc3c4c(cccc42)[C@H](CC(C)C)N[C@H](C(=O)NCc2nccs2)C3)no1 returned FLuc inh inactive, IP6K1 inhibitor 6, SNCA expr inh inconclusive, HEK293 viab inconclusive, HEK cytotox 22µM* and NIH3T3 tox inconclusive.
Screening Cc1ccc([S+](=O)([O-])c2nnn3c2nc(NC2CC2)c2ccccc23)cc1C returned IP6K1 inhibitor 16, SNCA expr inh 55%, HEK293 viab 4%, HEK cytotox -26% and NIH3T3 tox -38%.
For O=C(NCc1ccccc1)C1CCN(C(=O)c2ncn3c2COC(c2ccc(Cl)cc2)C3)CC1 (configuration not stated) the results were FLuc inh inconclusive, IP6K1 inhibitor -3, SNCA expr inh 30%, HEK293 viab 8%, HEK cytotox 11% and NIH3T3 tox inactive.
Screening COc1cccc(CNC(=O)Cn2c(C)cc3nc4n(c(=O)c32)CCCCC4)c1 returned FLuc inh inactive, IP6K1 inhibitor 5, SNCA expr inh -5%, HEK293 viab -1%, HEK cytotox -6% and NIH3T3 tox -4%.
For CN(C)c1nc(NCCN2CCOC2=O)ncc1F the results were FLuc inh inactive, IP6K1 inhibitor 9, SNCA expr inh -14%, HEK293 viab 9%, HEK cytotox -14% and NIH3T3 tox -4%.
COc1cc(-c2nc(-c3c(C)noc3C)cc3c2cc(C)n3CCN(C)C)ccn1 was read as FLuc inh inactive, IP6K1 inhibitor -8, SNCA expr inh 0%[87.6 µM], HEK293 viab -10%[87.6 µM], HEK cytotox 71µM* and NIH3T3 tox inconclusive.
Screening O=C(CC1CC1)N1CCC(Oc2cnc3c(ccn3-c3cncnc3)c2)CC1 returned FLuc inh inactive, IP6K1 inhibitor 6, SNCA expr inh -11%[87.6 µM], HEK293 viab 4%[87.6 µM], HEK cytotox inconclusive and NIH3T3 tox inconclusive.
Screening O=C(NCc1cccnc1)C1(CCO)CC12CCOCC2 (configuration not stated) returned FLuc inh 28µM*, IP6K1 inhibitor 11, SNCA expr inh -8%, HEK293 viab -1%, HEK cytotox 0% and NIH3T3 tox inactive.
Screening COc1ccc(NC(=O)c2cc3n(n2)CC(c2ccc4c(c2)OCO4)OC3)cc1 (configuration not stated) returned FLuc inh inconclusive, IP6K1 inhibitor 28, SNCA expr inh -3%, HEK293 viab -8%, HEK cytotox 45µM* and NIH3T3 tox inconclusive.
`COc1ccc(Cl)cc1C(=O)Nc1ccc2nc(Nc3cccc(Cl)c3)cc(C)c2c1` gave IP6K1 inhibitor 10, SNCA expr inh 12% and HEK293 viab 29%.
`Cc1ccc(C(=O)N2CCC(Cc3nc(-c4ccccc4)no3)CC2)s1` gave FLuc inh inactive, IP6K1 inhibitor -7, SNCA expr inh -18%, HEK293 viab -5%, HEK cytotox 32µM* and NIH3T3 tox inconclusive.
For O=C1N(C2CCCCC2)C[C@H]2CN(S(=O)(=O)c3ccc(F)cc3)CCN12 the results were FLuc inh inactive, IP6K1 inhibitor 5, SNCA expr inh -5%[87.6 µM], HEK293 viab 3%[87.6 µM], HEK cytotox inconclusive and NIH3T3 tox 35µM*.
Screening Cc1cc(C)n2nc(CC(=O)NC[C@@H]3C[C@H](F)CN3)nc2n1 returned FLuc inh inactive, IP6K1 inhibitor 6, SNCA expr inh 5%, HEK293 viab 3%, HEK cytotox -3% and NIH3T3 tox -7%.
For CNC(=O)c1cc(C)nc2onc(C3CCN(C(=O)c4ccc(Cl)nc4)CC3)c12 the results were IP6K1 inhibitor 1, HEK cytotox inactive and NIH3T3 tox 1%.
For COc1ccc(C(=O)Nc2nc3c(s2)C[C@@H]2[C@](C)(CO)[C@H](O)CC[C@@]2(C)[C@@H]3CC(=O)NCc2ccco2)cc1 the results were FLuc inh inactive, IP6K1 inhibitor -6, SNCA expr inh -10%, HEK293 viab -4%, HEK cytotox 79µM* and NIH3T3 tox inconclusive.
`COc1cccc(-c2cc(C3CCN(C(=O)Nc4ccc(Cl)cc4F)CC3)[nH]n2)c1` gave FLuc inh inactive, IP6K1 inhibitor -3, SNCA expr inh -4%, HEK293 viab -3%, HEK cytotox inconclusive and NIH3T3 tox inconclusive.
`O=C(NC1CCN(c2cc(-c3ccc(F)cc3)[nH]n2)C1)c1c[nH]c2ccccc12` (configuration not stated) gave FLuc inh inactive, IP6K1 inhibitor 0, SNCA expr inh inconclusive, HEK293 viab inconclusive, HEK cytotox 40µM* and NIH3T3 tox 32µM*.
For COc1ccccc1-c1ccc2c(C(=O)NCCc3ccc(F)cc3)nn(C)c2n1 the results were IP6K1 inhibitor -1, SNCA expr inh 3%, HEK293 viab 4%, HEK cytotox inconclusive and NIH3T3 tox inconclusive.
`O=C(Nc1ccc2c(N3CCOCC3)ncnc2c1)c1ccc(F)c(Cl)c1` gave FLuc inh inactive, IP6K1 inhibitor -1, SNCA expr inh inconclusive, HEK293 viab -16%, HEK cytotox inconclusive and NIH3T3 tox 35µM*.
For COc1cc(NC(=O)C2CCN(C(=O)c3ncn4c3COC(c3ccccc3)C4)CC2)cc(OC)c1 (configuration not stated) the results were FLuc inh 25µM*, IP6K1 inhibitor 0, SNCA expr inh 25%, HEK293 viab -13%, HEK cytotox -19% and NIH3T3 tox -7%.
`COc1ccc(-c2ncc3c(n2)OCCN(C)C3=O)cc1OC` gave FLuc inh 40µM*, IP6K1 inhibitor -4, SNCA expr inh 73%[87.6 µM], HEK293 viab 3%[87.6 µM], HEK cytotox inactive and NIH3T3 tox inconclusive.
`CC(C)c1ccc(S(=O)(=O)N2CCCC2c2nncn2C2CCCC2)cc1` (configuration not stated) gave IP6K1 inhibitor 8, SNCA expr inh -7%, HEK293 viab 1%, HEK cytotox 4% and NIH3T3 tox -4%.
Screening Cn1nccc1OCc1cn2c(=O)n(C)cc(-c3cccc(OC(F)(F)F)c3)c2n1 returned FLuc inh inactive, IP6K1 inhibitor -12, SNCA expr inh -9%[87.6 µM], HEK293 viab -13%[87.6 µM], HEK cytotox 89µM* and NIH3T3 tox inconclusive.
